Assay results: publication PMC12820563, “FoxP3 forms a head-to-head dimer in vivo and stabilizes its multimerization on adjacent microsatellites”
Over roughly 16,000 sequences, “rpm ratio (pull-down/input)” has its median near 0.94; the highest 2% begin near 1.7. The list comes from a sample in which the highest values are over-represented; it also holds similar and randomly drawn sequences.

The sequences below were run against T1, MBP-FoxP1dN (Mus musculus, UniProt P58462 326-579) (assay: PD-seq (MBP pull-down with sequencing); 20 mM Tris-HCl pH 7.5, 100 mM NaCl, 1.5 mM MgCl2, 0.4 uM protein, 0.1 uM dsDNA library, 30 min, room temperature, amylose pull-down; high values mean tight binding). Conditions: protein: recombinant; tags: His6-MBP; chain copies: 2; dsDNA, one strand shown.
T1 sequence: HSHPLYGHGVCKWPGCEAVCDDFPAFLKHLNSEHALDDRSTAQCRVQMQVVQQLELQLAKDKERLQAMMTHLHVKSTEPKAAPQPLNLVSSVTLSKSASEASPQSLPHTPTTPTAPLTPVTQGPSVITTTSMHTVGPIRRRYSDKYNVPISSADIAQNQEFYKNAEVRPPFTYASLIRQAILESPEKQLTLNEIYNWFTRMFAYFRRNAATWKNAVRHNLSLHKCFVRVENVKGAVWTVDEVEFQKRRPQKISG
Procedure, shortened: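 Mouse FoxP3 or FoxP1 fragment lacking the N-terminus, His6-MBP-tagged and expressed in E. coli, was incubated at 0.4 µM with 0.1 µM Klenow-filled degenerate double-stranded DNA library for 30 min at room temperature in Tris pH 7.5 buffer with NaCl and MgCl2. Complexes captured on amylose resin were washed three times and their DNA sequenced on Illumina. Binding is reads-per-million enrichment of pull-down over input, replicates pooled.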

Sequence | binding signal
GATGATTGTTCTCCCAGCTGATGAATTAGAAACTTCGAGTAAACAAATTTTCCTAATCTTTCTGTTCAAGCGCCATCTAC | 0.892 RPM ratio (pull-down/input)
GATGATTGTTCTCCCAGCTGATGAATTCCAGGGTTCGAGTAAACAAATTTTCCTAATCTTTCTGTTCAAGCGCCATCTAC | 0.729 RPM ratio (pull-down/input)
GATGATTGTTCTCCCAGCTGATGAATTACACAAATCGAGTAAACAAATTTTCCTAATCTTTCTGTTCAAGCGCCATCTAC | 1.77 RPM ratio (pull-down/input)
GATGATTGTTCTCCCAGCTGATGAATTTATTACTTCGAGTAAACAAATTTTCCTAATCTTTCTGTTCAAGCGCCATCTAC | 1.29 RPM ratio (pull-down/input)
GATGATTGTTCTCCCAGCTGATGAATTTGTTGACTCGAGTAAACAAATTTTCCTAATCTTTCTGTTCAAGCGCCATCTAC | 2.35 RPM ratio (pull-down/input)
GATGATTGTTCTCCCAGCTGATGAATTTTATAGGTCGAGTAAACAAATTTTCCTAATCTTTCTGTTCAAGCGCCATCTAC | 0.796 RPM ratio (pull-down/input)
GATGATTGTTCTCCCAGCTGATGAATTTTATTTGTCGAGTAAACAAATTTTCCTAATCTTTCTGTTCAAGCGCCATCTAC | 2.45 RPM ratio (pull-down/input)
GATGATTGTTCTCCCAGCTGATGAATTCCTGTTGTCGAGTAAACAAATTTTCCTAATCTTTCTGTTCAAGCGCCATCTAC | 2.34 RPM ratio (pull-down/input)
GATGATTGTTCTCCCAGCTGATGAATTGACATAATCGAGTAAACAAATTTTCCTAATCTTTCTGTTCAAGCGCCATCTAC | 1.63 RPM ratio (pull-down/input)
GATGATTGTTCTCCCAGCTGATGAATTCTTTACGTCGAGTAAACAAATTTTCCTAATCTTTCTGTTCAAGCGCCATCTAC | 0.992 RPM ratio (pull-down/input)
GATGATTGTTCTCCCAGCTGATGAATTTTTGCACTCGAGTAAACAAATTTTCCTAATCTTTCTGTTCAAGCGCCATCTAC | 0.891 RPM ratio (pull-down/input)
GATGATTGTTCTCCCAGCTGATGAATTATCCGATTCGAGTAAACAAATTTTCCTAATCTTTCTGTTCAAGCGCCATCTAC | 0.95 RPM ratio (pull-down/input)
GATGATTGTTCTCCCAGCTGATGAATTGTCCACATCGAGTAAACAAATTTTCCTAATCTTTCTGTTCAAGCGCCATCTAC | 1.33 RPM ratio (pull-down/input)
GATGATTGTTCTCCCAGCTGATGAATTTGTCTATTCGAGTAAACAAATTTTCCTAATCTTTCTGTTCAAGCGCCATCTAC | 1.28 RPM ratio (pull-down/input)
GATGATTGTTCTCCCAGCTGATGAATTTTTCATCTCGAGTAAACAAATTTTCCTAATCTTTCTGTTCAAGCGCCATCTAC | 0.937 RPM ratio (pull-down/input)
GATGATTGTTCTCCCAGCTGATGAATTTACAAAATCGAGTAAACAAATTTTCCTAATCTTTCTGTTCAAGCGCCATCTAC | 1.74 RPM ratio (pull-down/input)
GATGATTGTTCTCCCAGCTGATGAATTTCTGTTTTCGAGTAAACAAATTTTCCTAATCTTTCTGTTCAAGCGCCATCTAC | 2.32 RPM ratio (pull-down/input)
GATGATTGTTCTCCCAGCTGATGAATTTGGCGTCTCGAGTAAACAAATTTTCCTAATCTTTCTGTTCAAGCGCCATCTAC | 0.85 RPM ratio (pull-down/input)

Sequence | binding signal
GATGATTGTTCTCCCAGCTGATGAATTAATTGAGTCGAGTAAACAAATTTTCCTAATCTTTCTGTTCAAGCGCCATCTAC | 0.932 RPM ratio (pull-down/input)
GATGATTGTTCTCCCAGCTGATGAATTTATAATATCGAGTAAACAAATTTTCCTAATCTTTCTGTTCAAGCGCCATCTAC | 1.31 RPM ratio (pull-down/input)
GATGATTGTTCTCCCAGCTGATGAATTGGTCAATTCGAGTAAACAAATTTTCCTAATCTTTCTGTTCAAGCGCCATCTAC | 1.08 RPM ratio (pull-down/input)
GATGATTGTTCTCCCAGCTGATGAATTGCTCGACTCGAGTAAACAAATTTTCCTAATCTTTCTGTTCAAGCGCCATCTAC | 0.946 RPM ratio (pull-down/input)
GATGATTGTTCTCCCAGCTGATGAATTGATGATCTCGAGTAAACAAATTTTCCTAATCTTTCTGTTCAAGCGCCATCTAC | 0.99 RPM ratio (pull-down/input)
GATGATTGTTCTCCCAGCTGATGAATTACTAATTTCGAGTAAACAAATTTTCCTAATCTTTCTGTTCAAGCGCCATCTAC | 1.25 RPM ratio (pull-down/input)
GATGATTGTTCTCCCAGCTGATGAATTGGACGTGTCGAGTAAACAAATTTTCCTAATCTTTCTGTTCAAGCGCCATCTAC | 0.855 RPM ratio (pull-down/input)
GATGATTGTTCTCCCAGCTGATGAATTCCCGCCCTCGAGTAAACAAATTTTCCTAATCTTTCTGTTCAAGCGCCATCTAC | 0.758 RPM ratio (pull-down/input)
GATGATTGTTCTCCCAGCTGATGAATTGCTATGCTCGAGTAAACAAATTTTCCTAATCTTTCTGTTCAAGCGCCATCTAC | 1.01 RPM ratio (pull-down/input)
GATGATTGTTCTCCCAGCTGATGAATTAAATCTGTCGAGTAAACAAATTTTCCTAATCTTTCTGTTCAAGCGCCATCTAC | 0.778 RPM ratio (pull-down/input)
GATGATTGTTCTCCCAGCTGATGAATTGTATTTGTCGAGTAAACAAATTTTCCTAATCTTTCTGTTCAAGCGCCATCTAC | 2.5 RPM ratio (pull-down/input)
GATGATTGTTCTCCCAGCTGATGAATTGTGTACATCGAGTAAACAAATTTTCCTAATCTTTCTGTTCAAGCGCCATCTAC | 2 RPM ratio (pull-down/input)
GATGATTGTTCTCCCAGCTGATGAATTTATATCATCGAGTAAACAAATTTTCCTAATCTTTCTGTTCAAGCGCCATCTAC | 1.27 RPM ratio (pull-down/input)
GATGATTGTTCTCCCAGCTGATGAATTTTCTTTATCGAGTAAACAAATTTTCCTAATCTTTCTGTTCAAGCGCCATCTAC | 1.2 RPM ratio (pull-down/input)
GATGATTGTTCTCCCAGCTGATGAATTGTTTAGCTCGAGTAAACAAATTTTCCTAATCTTTCTGTTCAAGCGCCATCTAC | 1.89 RPM ratio (pull-down/input)
GATGATTGTTCTCCCAGCTGATGAATTTTGAATATCGAGTAAACAAATTTTCCTAATCTTTCTGTTCAAGCGCCATCTAC | 1.07 RPM ratio (pull-down/input)
GATGATTGTTCTCCCAGCTGATGAATTTGCTTCTTCGAGTAAACAAATTTTCCTAATCTTTCTGTTCAAGCGCCATCTAC | 1.02 RPM ratio (pull-down/input)
GATGATTGTTCTCCCAGCTGATGAATTTGCTGTTTCGAGTAAACAAATTTTCCTAATCTTTCTGTTCAAGCGCCATCTAC | 1.33 RPM ratio (pull-down/input)
